High-throughput results deposited in PubChem BioAssay by National Center for Advancing Translational Sciences (NCATS).
HCV inh – HCV inhibition | Huh7.5.1 HCVcc-Cre infection, luciferase reporter, 44 h | actives 3.4% (n = 340,000) | Potency, µM (doses to about 41.8 µM), usual class: inhibitors | AID 651820
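Antiviral activity was scored by luciferase reporter output from cells infected with HCVcc-Cre (~0.5 moi) in presence of compound, 44 h infection period, cells seeded 1,000/well 4 h prior.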
MARV entry inh – blocks Marburg virus binding to or entry into cells | Marburg virus pseudotyped entry inhibition, cell reporter | Potency, µM (series often up to 37.8 µM), actives largely listed as inhibitors | actives 1.8% (n = 300,000) | AID 540276; calls by dose curve; tested in HEK293 cells
FBPA Giardia inh – Giardia lamblia aldolase inhibition | A8B2U2 | purified Giardia FBPA | Potency, µM (series often up to 59.6 µM), usual class: inhibitors | actives 0.71% (n = 290,000); note: nearly all actives have a fitted effect of over 55% in size
Target sequence (A8B2U2 whole entry, looked up): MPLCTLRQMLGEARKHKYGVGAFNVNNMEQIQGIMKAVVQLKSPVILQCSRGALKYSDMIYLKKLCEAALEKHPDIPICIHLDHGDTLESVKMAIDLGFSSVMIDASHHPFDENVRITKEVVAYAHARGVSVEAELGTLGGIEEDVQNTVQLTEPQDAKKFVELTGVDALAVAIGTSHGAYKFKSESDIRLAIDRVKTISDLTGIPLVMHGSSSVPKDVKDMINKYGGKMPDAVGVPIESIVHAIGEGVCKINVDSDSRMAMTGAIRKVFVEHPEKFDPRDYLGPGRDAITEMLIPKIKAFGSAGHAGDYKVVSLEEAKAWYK
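40 nM FBPA preincubated 10 min at RT with compound (up to 57.5 uM final), then substrate plus GAPDH/TPI/NAD/arsenate coupling and diaphorase/resazurin added. Fluorescence read after 20 min at RT, 525/598 nm.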
HCMV antiviral – blocks human cytomegalovirus replication | HFF cells, HCMV-luciferase reporter, 72 h; active compounds read low | activity change, negative = inhibition, % at 57.5 µM | actives 4.5% (n = 410,000); in the data active = activity change below about -60%; inconclusive = no clear call, values can overlap the other calls; inactive = above about -39%
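HFF cells seeded 16 h at 37C, treated with compounds, infected with luciferase-reporter HCMV at MOI 1 PFU/cell; luciferase read at 72 h post infection, normalized to buffer-only and Salinomycin controls.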
FMDV inh – blocks foot and mouth disease virus. FMDV antiviral cell-based qHTS. Potency, µM (titrated, usually from 57.9 µM), usual class: inhibitors. actives 1.2% (n = 410,000). AID 1159524; calls by dose curve; tested in HEK293T cells; note: read-out not given here; nearly all actives have a fitted effect of over 45% in size
LASV entry inh – Lassa virus entry inhibition; Lassa virus pseudotype entry inhibition, cell reporter; Potency, µM (series often up to 37.9 µM), actives largely listed as inhibitors; actives 1.2% (n = 300,000); AID 540256; calls by dose curve; tested in HEK293 cells; note: nearly all actives have a fitted effect of over 50% in size
Hits are given with their value; i = inactive; ? = inconclusive; nt = no result given; [ ] = dose if it differs, or a comment. Most compounds without a hit are left out; they make up all but 8.3% or so of the library. Unless noted, calls come from the whole dose curve; as a rule, active = well fitted curve in the direction sought with a large enough effect; inconclusive = small, poorly fitted or top-dose-only effect, or another doubt; inactive = no such curve, though single readings can be large; an effect the other way counts as inactive or inconclusive.

SMILES	HCV inh	MARV entry inh	FBPA Giardia inh	HCMV antiviral	FMDV inh	LASV entry inh
COc1ccccc1C(=O)N1c2ccccc2C(C)(c2ccc(Cl)cc2)CC1(C)C (centres undefined)	nt	nt	nt	-72	?	?
CCO[C@H]1OC(C(=O)N2CCN(Cc3ccccc3)CC2)=C[C@@H](c2ccccc2)[C@@H]1CCCO	i	nt	i	i	i	nt
COc1cc(C2C(C#N)=C(N)Oc3cc(N(C)C)ccc32)cc2c1OCO2 (centres undefined)	i	?	i	-77.7	i	0.517µM
Cn1c(C(=O)NCc2cccs2)cc2oc3ccccc3c21	?	0.45µM	i	-80	i	0.5µM
COc1ccc(Cn2c(C(=O)O)c(CNCCc3cc(OC)ccc3OC)c3ccc(C)cc32)cc1	nt	nt	nt	-105	i	?
O=C(c1cc(C(F)(F)F)cc(C(F)(F)F)c1)N1CCC2(CC1)CN(c1ncccn1)C2	nt	nt	i	nt	i	nt
CCC(C)(C)n1nnnc1C(c1cccnc1)N1CCN(c2cccc(C(F)(F)F)c2)CC1 (centres undefined)	i	13µM	i	i	i	?
Cc1ccc(NC(=O)CCc2c[nH]c3ccccc23)nc1	?	?	nt	-74	i	?
CSc1nc(Nc2ccc(C)cc2C)cc(-c2ccccc2)n1	nt	i	nt	i	?	i
CN(Cc1ccccc1N1CCCC1)C(=O)c1cc2cc(Cl)ccc2o1	11.2µM	nt	nt	i	?	nt
COc1ccc(S(=O)(=O)N2CCC(C(=O)NCCc3ccc(OC)c(OC)c3)CC2)cc1	nt	nt	nt	i	i	nt
Oc1ccc(C[C@H]2CN([C@@H](Cc3ccc(O)cc3)CN3CCC[C@@H]3CN3C(=S)NC[C@@H]3Cc3ccccc3)C(=S)N2CC2CCCCCC2)cc1	nt	nt	nt	-97	i	nt
Clc1ccc(OCCN2CCN(c3ncnc4sccc34)CC2)cc1	0.32µM	?	i	?	?	?
COCCNC(=O)Cn1nc(N2CCN(c3ccccc3OC)CC2)ccc1=O	nt	nt	nt	i	i	i
O=C(Nc1cccc(F)c1)c1ccc2c(c1)N(Cc1ccccc1)C(=O)c1ccccc1S2(=O)=O	nt	?	nt	-88.6	i	i
COc1ccc(CCNC(=O)CCn2c(=O)c3ccccc3n(Cc3cc(C)ccc3C)c2=O)cc1OC	nt	i	nt	i	i	i
COc1cccc(/C(O)=C2\C(=O)C(=O)N(c3ccccn3)[C@H]2c2ccccc2OC)c1	nt	i	nt	nt	nt	nt
COc1ccc(C(=O)C(CCCCC(CN(C)C)C(=O)c2ccc(OC)cc2)CN(C)C)cc1 (centres undefined)	3.5µM	?	i	?	i	?
Cc1cccc(N2CCN(C(=O)C3CCN(S(=O)(=O)c4ccc5c(c4)oc(=O)n5C)CC3)CC2)c1C	nt	?	nt	?	i	i
COc1c(O[C@H]2O[C@@H](CO)[C@@H](O)[C@@H](O)[C@@H]2O)cc2c(c1OC)-c1ccc(SC)c(=O)cc1[C@H](NC(C)=O)CC2	nt	nt	i	nt	nt	nt
CCOP(=S)(OCC)N1CCOCCOCCN(P(=S)(OCC)OCC)CCOCCOCC1	i	10µM	i	i	i	?
C=CCC(CC=C)(CNC(=O)C(=O)Nc1ccc(Br)cc1)c1ccc(OC)c(OC)c1	nt	i	nt	i	?	i
COc1cc2c(cc1NC(=O)CSCC(=O)O)oc1ccccc12	i	i	i	i	i	i
CN(N=O)C(=O)N[C@H]1C(O)OC(CO)[C@@H](O)[C@H]1O (some centres undefined)	nt	nt	i	nt	i	nt
COc1cc(CNCCSc2nnnn2C)ccc1OCc1ccc(C)cc1	nt	i	nt	i	i	?
SMILES	HCV inh	MARV entry inh	FBPA Giardia inh	HCMV antiviral	FMDV inh	LASV entry inh
Fc1ccc(NC(=S)Nc2nccs2)cc1	?	nt	?	-115	i	nt
C=CCC[C@@H](Cc1ccc(F)cc1)C(=O)OC[C@@H](C)NC(=O)[C@@H](CC=C)CC(=O)N[C@H](CO)Cc1ccccc1	?	nt	nt	i	39.8µM	nt
Cc1ccc(F)cc1CNC(=O)c1sc2ncnc(NCC3CCCO3)c2c1C (centres undefined)	nt	nt	nt	nt	i	nt
O=C(C[n+]1cc(-c2ccccc2)n2c1CCC2)N1c2ccccc2Sc2ccccc21	i	i	i	i	?	i
CCOC(=O)Cn1c(-c2ccccc2)nc2ccccc2c1=O	i	i	i	-95	i	i
C[C@@H](c1ccccc1)N1C(=O)[C@H]2[C@@H]3[C@H](O)[C@H](O)CC(=O)[C@H]3CC[C@H]2C1=O	nt	nt	i[12.9 µM]	nt	nt	nt
COc1ccc(CNC(=S)NCc2ccc(F)cc2)cc1OC	?	i	i	-62.9	i	i
O=C1Nc2ccccc2C1=Nc1ccc(Cl)cc1	i	i	i	i	i	?
Cc1ccc2oc(-c3cccc(N)c3)nc2c1	i	13µM	i	i	i	?
CCOc1ccc(NC(=O)C(C)Oc2ccccc2C(=O)Nc2ccc(C)c(Cl)c2)cc1 (centres undefined)	11µM	i	i	i	i	i
CCOc1ccc(C(=O)OCC(=O)Nc2cc(C)on2)cc1OCC	?	i	i	i	i	i
Cc1c(C(=O)NCc2cccc(F)c2)sc2ncnc(NCC3CCCO3)c12 (centres undefined)	nt	nt	nt	nt	i	nt
O=C(O)C1CCCN1c1ncnc2ccccc12 (centres undefined)	i	i	i	i	nt	i
CS(=O)(=O)c1ncc(Cl)c(C(=O)N2CCN(c3cccc(Cl)c3)CC2)n1	nt	?	nt	-101	18µM	?
CCOc1cc(CNCc2ccccc2)ccc1OCC(=O)NC1CCCCC1	2.51µM	?	nt	i	i	i
COC(=O)c1ccccc1-c1cc(C)cc2c1OC(CNC(=O)c1ccn(C)n1)C2 (centres undefined)	nt	nt	nt	nt	i	nt
CC(C)C(=O)Nc1cccc(COc2ccc(CN(Cc3ccccc3)C(=O)OC(C)(C)C)cc2)c1	0.501µM	nt	nt	i	11.2µM	nt
